Data: PubChem BioAssay (NCI)
The panel holds about 83,000 compounds, 20% with a hit somewhere; the sample as a whole holds those more often.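 Single-concentration screen, 48 h exposure, 96-well plates. Endpoint: percent growth. Below 10 = active.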 Activity calls are given as the source filed them.

Key:
Assay in all cases: NCI-60 one-dose screen, 48 h (100 = growth as untreated, 0 = no growth, -100 = all killed)
Settings in all cases: 10 µM unless noted
[1] = test system: HCT-15 colon
[2] = test system: HT29 colon
[3] = test system: SNB-75 CNS
[4] = test system: SNB-19 CNS
[5] = test system: U251 CNS
[6] = test system: PC-3 prostate
[7] = test system: SK-MEL-5 melanoma
[8] = test system: UACC-62 melanoma
[9] = test system: LOX IMVI melanoma
[10] = test system: SK-MEL-28 melanoma

Measured: growth

CC(C)n1nc(C#Cc2cccc(NC(=O)c3cccc(C(F)(F)F)c3)c2)c2c(N)ncnc21
inactive: [6] 16.4%
active: [1] -3.07% | [2] -11.7% | [3] -66.2% | [4] 5.79% | [5] 2.84% | [7] -61.4% | [8] -56.1% | [9] -91.8% | [10] -27.9%

COc1cc2ccccc2cc1C(=O)NC(=S)Nc1ccc(-c2nc3ccccc3[nH]2)cc1
inactive: [1] 78.5% | [2] 72.7% | [3] 54.4% | [4] 86.6% | [5] 75.2% | [6] 90.6% | [7] 42.5% | [8] 93% | [9] 60.5% | [10] 90.1%

Cc1ccc(Nc2ccc(Nc3ccc(C)cc3S(=O)(=O)O)c3c2C(=O)c2ccccc2C3=O)c(S(=O)(=O)O)c1
inactive: [1] 103% | [2] 98.4% | [3] 85.3% | [4] 108% | [5] 107% | [6] 83% | [7] 102% | [8] 97.3% | [9] 102% | [10] 107%

[2H]c1nc(Nc2ncc(F)c(-c3cc(F)c4nc(C)n(C(C)C)c4c3)n2)c([2H])c([2H])c1CN1CCN(C([2H])([2H])C([2H])([2H])[2H])CC1
inactive: [1] 39.8% | [2] 34.6% | [3] 33.9% | [4] 65.5% | [5] 42.2% | [6] 44.2% | [7] 41.8% | [8] 73.3% | [9] 39.1% | [10] 70.3%

COc1cc(-c2ccc(-c3ccc(C(=N)N)nc3)s2)cc(OC)c1OC
inactive: [1] 21.4% | [2] 14.2% | [3] 68.5% | [4] 65.2% | [5] 28.9% | [6] 54.7% | [7] 37.6% | [8] 59.5% | [10] 59.3%
active: [9] -14.3%

Cc1nc(Nc2ccccn2)sc1C(=O)/C=C/c1ccc(Br)cc1
inactive: [1] 30.4% | [2] 25.9% | [3] 40.2% | [4] 69.2% | [5] 59.8% | [6] 56.3% | [7] 84.7% | [8] 61.5% | [9] 32.2% | [10] 99.6%

Cc1ccc(C)c2c1C(=O)OC2=O
inactive: [1] 101% | [2] 93.1% | [3] 91.2% | [4] 107% | [5] 104% | [6] 97.7% | [7] 102% | [8] 101% | [9] 98.4% | [10] 92.9%

CCOC(=O)c1c2c(c(C)n1C)-c1nn(Cc3ccc(OC)cc3)cc1CC2
inactive: [1] 83.9% | [2] 79.1% | [3] 103% | [4] 95.2% | [5] 96.4% | [6] 66.3% | [7] 69.6% | [8] 68.9% | [9] 84.5% | [10] 119%

Cc1nc(Nc2cccc(NC(=O)Nc3ccc(Cl)cc3)c2)c2ccccc2n1
inactive: [1] 77% | [2] 80.8% | [3] 85.3% | [4] 99.9% | [5] 91.9% | [6] 77.9% | [7] 91.5% | [8] 76.4% | [9] 88.7% | [10] 102%

CC1(C)N=C(N)N=C(N)N1c1cccc(CN)c1
inactive: [1] 97.8% | [2] 95.7% | [3] 73.6% | [4] 100% | [5] 98.9% | [6] 87.3% | [7] 109% | [8] 95.9% | [9] 89.2% | [10] 106%

CCNCCNc1cc(-c2ccc(C#N)cc2)c(C#N)c2nc3ccccc3n12
active: [2] 4.72% | [3] -20.4% | [5] -23.4% | [8] -34.8% | [9] -53.9% | [10] -47.7%
inactive: [1] 33.6% | [4] 51% | [6] 44.7% | [7] 65.7%
